# In ChEMBL document CHEMBL1157539, “Thousands of chemical starting points for antimalarial lead identification” (Nature, 2010):
# Tests used:
# Format in all cases: functional
# Plasmodium falciparum [1] = test: GSK_TCMDC: Inhibition of Plasmodium falciparum 3D7 in whole red blood cells, using parasite LDH activity as an index of growth. Test compounds present at 2uM
# Plasmodium falciparum [2] = test: GSK_TCMDC: Inhibition of Plasmodium falciparum Dd2 in whole red blood cells, using parasite LDH activity as an index of growth. Test compounds present at 2uM
# HepG2 = test: GSK_TCMDC: Percent inhibition of human HepG2 cell line. Test compounds present at 10uM.
SMILES,Inhibition (Plasmodium falciparum [1]),Inhibition (Plasmodium falciparum [2]),Inhibition (HepG2)
CNCCNCc1cccc(-c2ccc(-c3nc4cc(C(F)(F)F)ccc4[nH]3)cc2)c1.O=C(O)C(F)(F)F,100%,92%,21%
COc1ccc2nccc([C@@H](O)CN3CCC(NCc4nc5c(OCc6ccccc6)cccc5[nH]4)CC3)c2c1.O=C(O)C(=O)O,100%,34%,6%
c1ccc(Oc2ccc(Nc3ccnc4cc(-c5ccc(CN6CCOCC6)o5)ccc34)cc2)nc1,92%,73%,5%
COc1cc(NCC(O)CNc2cc(OC)c3ccccc3n2)nc2ccccc12,100%,93%,42%
COc1cccc(CNC(=O)c2cccc(-c3cccc(CN4CCC(N5CCCC5)CC4)c3)n2)c1.O=C(O)C(F)(F)F,100%,76%,22%
CCCN1CCN(c2ccc(NS(=O)(=O)c3ccc(C(=O)Nc4ccc(Cl)cc4)cc3)cc2)CC1.O=C(O)C(F)(F)F,100%,50%,4%
Cc1cccc2nc(-c3cccc(-c4ccc(NC(=O)Nc5ccc6c(c5)OCO6)cc4)c3)[nH]c12,100%,86%,80%
Cn1nc(-c2cccc(CNC3CCc4ccccc43)c2)c2cnc(NCCCN3CCCC3)nc21 (centres undefined),99%,15%,29%
O=C(NC(c1ccc(Cl)cc1)c1ccc2cccnc2c1O)c1ccccc1 (centres undefined),87%,80%,44%
COc1ccc2[nH]c(C)cc(=NN=Cc3ccc(Cl)cc3)c2c1,100%,100%,2%
O=C(N[C@H]1CCN(Cc2ccc(OCCN3CCNCC3)c(Br)c2)C1)c1ccc(Cl)c(Cl)c1.O=C(O)C(F)(F)F,100%,36%,69%
CN(Cc1ccc(C#N)cc1)C1CCN(c2cc(NC(=O)c3cccc(F)c3)ccn2)CC1.O=C(O)C(F)(F)F,83%,0%,9%
Cc1ccccc1C1CCN(C2CCC(NC(=O)/C=C/c3ccc(F)c(F)c3)CC2)CC1 (centres undefined),93%,7%,34%
Cc1ccc(Nc2nc3cc(Nc4ccnc(Nc5ccc(CS(C)(=O)=O)cc5)n4)ccc3o2)cc1,99%,66%,54%
CCN(CC)CCN(Cc1ccc(-c2ccc(C(F)(F)F)cc2)cc1)C(=O)Cn1c(CCc2c(F)cc(F)cc2F)nc(=O)c2ccccc21.O=C(O)C(O)C(O)C(=O)O,89%,26%,39%
COc1cc(Nc2nccc(N3CCC(NC(=O)Nc4cc(C)ccc4C)C3)n2)cc(OC)c1OC (centres undefined),91%,52%,13%
c1ccc(-c2cc3cccc(-c4nc5cnccc5[nH]4)c3o2)cc1,100%,95%,37%
CO/N=C(\C)c1ccc2c(c1)CCN(CCC1CCC(NC(=O)/C=C/c3ccc(F)cc3)CC1)CC2.Cl (centres undefined),95%,15%,45%
